Laboratory results from PubChem BioAssay AID488966 (Southern Research Specialized Biocontainment Screening …, 2010).
The whole screen tested about 340,000 compounds, of which about 55 (0.02%) were called active.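 How the source made its calls: active means phage lysis inhibition, versus mean bacterial control, above a set limit; inconclusive means no clear call, values can overlap the other calls; inactive means the rest.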 These entries were drawn from the full list. Results with a measured potency or affinity are listed apart.

experiment: inhibition of K1F phage lysis, E. coli UTI89, bacterial capsule biogenesis inhibitors, alamar blue (AID 488966); conditions: 2 h; inhibition: at 100 µM, active compounds read high unless noted; series mostly up to 300 µM;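 further: capsule biogenesis inhibitors block K1F phage lysis so surviving cells raise fluorescence; higher fluorescence means more inhibition of phage lysis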

inhibition, inactive:
COc1ccccc1OCC(=O)NNC(=O)c1cccs1 5.22%
CCOC(=O)C1(Cc2ccc(Cl)cc2)CCN(C(C)Cc2ccc(O)c(OC)c2)CC1 (centres undefined) 0.5%
Cc1ccc(N2C(=O)C3C4CCC(O4)C3C2=O)c(OC(F)F)c1 (centres undefined) 2% [at 50 µM, active compounds read high]
CC(C)Nc1nc(SCC(=O)Nc2ccccc2)nc(N2CCOCC2)n1 -0.955% [at 50 µM, active compounds read high]
O=c1[nH]c2ccccc2c2ccc(Cl)cc12 -0.77%
Clc1ccc(-c2ccc(/C=N/Nc3nncc(-c4ccccc4)n3)o2)cc1 0.65%
CSc1nnc(-c2cccn(Cc3cccc(Cl)c3)c2=O)o1 0.19%
CCCn1nc(-c2nnc(-c3ccc(C)c(C)c3)o2)c2ccccc2c1=O 0.05%
Cc1noc(/C=C/c2ccccn2)c1[N+](=O)[O-] 0.12%
CCOc1ccc(S(=O)(=O)NCc2cccnc2)cc1C 0.14%
Clc1ccc(-n2nnnc2-c2cnc3ccc(Cl)cc3c2-c2ccccc2)cc1 0.85%
O=C(Nc1ccc(Cl)c(S(=O)(=O)N2CCOCC2)c1)[C@@H]1CCCN1C(=O)c1cccs1 0.43% [at 50 µM, active compounds read high]
COc1ccc(NC(=O)Nc2cc(C(C)(C)C)on2)cc1OC 1.47% [at 50 µM, active compounds read high]
COc1ccc(C(=O)OCC(=O)NC(C)CCc2ccccc2)cc1OC (centres undefined) -0.14%
Cc1cc(N(C)/N=C/c2ccccc2O)nc(-c2ccccc2O)n1 -1.22%
CCCOc1ccc(C(=O)O)cc1 -0.2%
Cc1c(N(C(=O)Nc2ccccc2)C2=NCC(C)S2)c(=O)n(-c2ccccc2)n1C (centres undefined) 0.11%
COc1ccc(C[C@@H]2CN3C(=NC[C@@H]3Cc3ccc(O)cc3)N2C[C@H](C)NC(=O)CCC2CCCCC2)cc1 0.18%
COc1ccc(C(CNC(=O)c2cncc(Br)c2)N(C)C)cc1 (centres undefined) -0.11%
COc1ccc(C(C)(C)C)cc1S(=O)(=O)N1CCN(C)CC1 0.43%
CN(C)CCN(C(=O)c1ccc2c(c1)OCCO2)c1nc2ccc(Cl)cc2s1 3.17% [at 50 µM, active compounds read high]
O=C(Oc1coc(CSc2nnc(NC(=O)C3CC3)s2)cc1=O)c1ccccc1 4.85%
Cc1noc(/C=C/c2ccco2)c1S(=O)(=O)N1CCC(C(=O)NCc2ccco2)CC1 0.57%
COc1ccccc1NC(=O)CN1C(=O)C(C)Oc2ccccc21 (centres undefined) -1.62%
COc1ccc2c(c1)C1=C(CC2)C(c2ccc(C)cc2)NC(=S)N1 (centres undefined) -0.41%
Cc1nn(CC(=O)Nc2ccc(N3CCOCC3)cc2)c(C)c1Br -0.525% [at 50 µM, active compounds read high]
CCc1cc2cc(C)cc(C)c2nc1SCC(=O)Nc1cc(C)on1 0.23%
CC(=O)Nc1ccc(Nc2ccc(S(=O)(=O)C(F)(F)F)cc2[N+](=O)[O-])cc1 -2.27%
O=C(Nc1ccncc1)Nc1cccc(F)c1 0.13%
Cc1cc(C)c2c3c(oc2n1)C(=O)N(c1cccc(Cl)c1)CC(=O)N3 0.63%
O=C1CCc2cc(NS(=O)(=O)c3ccc(Cl)cc3)cc3c2N1CC3 -0.37% [at 50 µM, active compounds read high]
Cc1cccc2c1nc(-c1ccccc1)n1nnnc21 -2.7%
COC(=O)/C=C/C(=O)Nc1ccc(O)c(Cl)c1 -2.78%
CCn1ncc(C2=NOC(C(=O)Nc3cccc(C(C)=O)c3)C2)c1C (centres undefined) 4.79%
C=CCN1C(=O)CN=C1Nc1cc(C)cc(C)c1 -1.02%
O=C(COC(=O)c1ccccn1)Nc1ncc(C(F)(F)F)cc1Cl 1.67%
Cc1ccn2cc(-c3cccc(S(=O)(=O)N4CCCCC4)c3)nc2c1 -0.04%
O=C(Nc1cc2c3c(c1)CC(=O)N3CCC2)c1c(F)cccc1F 1.43% [at 50 µM, active compounds read high]
CCOC(=O)C1CCN(C(=O)CN(c2ccc3c(c2)OCO3)S(C)(=O)=O)CC1 0.52%
CCN1C(=O)N[C@@H](c2cccc(C(F)(F)F)c2)[C@@H](C(=O)OC)[C@H]1C 0.13%
CC(=O)NN=C1CCC(c2ccccc2)CC1 (centres undefined) 4.73%
Cc1cccc(NC(=O)Nc2ccncc2)c1 3.48%
CCOc1ccc(NC(=S)N2CCCC2)cc1 0.16%
Cc1cc(C)n(CC(=O)NCc2ccccc2)c(=O)c1C#N 0.26%
Cc1ccc(NC(=O)CN(C)C(=O)COc2ncnc3ccc(Br)cc23)cc1 0.5% [at 50 µM, active compounds read high]
CCN(CC)c1ccc(C(=O)Nc2cccc(F)c2)cc1 2.12%
COC(=O)c1sccc1NC(=O)Nc1cccc(Cl)c1Cl 0.2%
COc1ccc(NC(=O)CN2C(=O)/C(=C3\SC(=S)N(CCC(=O)O)C3=O)c3ccccc32)cc1 1.3% [at 50 µM, active compounds read high]
C[C@H](NC(=O)c1nc[nH]c1C(=O)N[C@@H](CCCCNC(=O)OC(C)(C)C)C(=O)OC(C)(C)C)c1ccccc1 2.05%
COc1ccc(NS(=O)(=O)c2cccc(C(=O)NCCCN3CCOCC3)c2)cc1 1% [at 50 µM, active compounds read high]
Cc1ccccc1C(=O)N=c1ccn(-c2nc3ccccc3nc2NS(=O)(=O)c2ccccc2)cc1 0.1%
C/C(=N\NC(=O)C(O)c1ccccc1)c1ccc(Cl)cc1 (centres undefined) 0%
O=C(NN=Cc1ccccc1O)C(O)(c1ccccc1)c1ccccc1 -1.49%
COc1ccc(CCNC(=O)C23CCC(C)(C(=O)O2)C3(C)C)cc1OC (centres undefined) 1.58% [at 50 µM, active compounds read high]
